Holding throughout (experiment): DAPPL (digital affinity profiling via proximity ligation, sequencing); 10 mM Tris-HCl pH 7.5, 50 mM NaCl, 1 mM DTT, 4% glycerol, room temperature, 30 min; GST-TFs on glutathione beads, 16-mer random dsDNA library, 0.1% formaldehyde crosslink after washing; high values mean tight binding
Assay [1] has as its target T1, FEV (Homo sapiens, UniProt Q99581 1-238).
T1 sequence: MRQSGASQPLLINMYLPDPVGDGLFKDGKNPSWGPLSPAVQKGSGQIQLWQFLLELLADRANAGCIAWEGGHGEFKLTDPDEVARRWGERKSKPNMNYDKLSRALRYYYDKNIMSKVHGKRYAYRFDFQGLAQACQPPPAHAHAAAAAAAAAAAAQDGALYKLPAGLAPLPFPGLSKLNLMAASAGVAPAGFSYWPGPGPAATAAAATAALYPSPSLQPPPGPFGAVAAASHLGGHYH
The note with it: protein: recombinant; tags: N-terminal GST; dsDNA, one strand shown. In a few lines: (§1)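 Human transcription factors carrying a GST fusion were produced in yeast, bound to glutathione beads, tagged with DNA barcodes and pooled together with a tag-only sample. Each pool was held with 200 nmole of a random double-stranded 16-mer DNA library in Tris/NaCl/DTT/glycerol buffer for 30 min at room temperature, then washed, crosslinked in 0.1% formaldehyde, proximity-ligated with BsaI/T4 ligase (1 h, 37 °C), PCR-amplified and sequenced on an Illumina NextSeq500. Binding signal is the read frequency of each hexamer for a given factor divided by its frequency in the tag-only sample.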

The target in assay [2] is ETV5 (Homo sapiens, UniProt P41161 1-510). The conditions noted are these: protein: recombinant; tags: N-terminal GST; dsDNA, one strand shown. In a few lines:
as §1

The target of assay [3] is HSF1 (Homo sapiens, UniProt Q00613 1-529). The conditions noted are these: protein: recombinant; tags: N-terminal GST; chain copies: 3; dsDNA, one strand shown. The method in brief: as §1
Assay [4] concerns the target T2, SPIC (Homo sapiens, UniProt Q8N5J4 1-248).
T2 sequence: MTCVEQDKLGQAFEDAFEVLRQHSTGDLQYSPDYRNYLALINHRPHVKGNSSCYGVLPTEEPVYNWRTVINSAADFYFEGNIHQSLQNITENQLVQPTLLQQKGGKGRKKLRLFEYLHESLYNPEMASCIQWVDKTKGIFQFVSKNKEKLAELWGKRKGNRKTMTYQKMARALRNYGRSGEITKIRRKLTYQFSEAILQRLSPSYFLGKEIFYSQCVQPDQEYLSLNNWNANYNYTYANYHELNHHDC
The note with it: protein: recombinant; tags: N-terminal GST; dsDNA, one strand shown. In a few lines: as §1

For assay [5], the target named is ELF4 (Homo sapiens, UniProt Q99607 1-663). The note with it: protein: recombinant; tags: N-terminal GST; dsDNA, one strand shown. The method in brief: as §1
In assay [6] the target is T3, ELK4 (Homo sapiens, UniProt P28324-2 1-405).
T3 sequence: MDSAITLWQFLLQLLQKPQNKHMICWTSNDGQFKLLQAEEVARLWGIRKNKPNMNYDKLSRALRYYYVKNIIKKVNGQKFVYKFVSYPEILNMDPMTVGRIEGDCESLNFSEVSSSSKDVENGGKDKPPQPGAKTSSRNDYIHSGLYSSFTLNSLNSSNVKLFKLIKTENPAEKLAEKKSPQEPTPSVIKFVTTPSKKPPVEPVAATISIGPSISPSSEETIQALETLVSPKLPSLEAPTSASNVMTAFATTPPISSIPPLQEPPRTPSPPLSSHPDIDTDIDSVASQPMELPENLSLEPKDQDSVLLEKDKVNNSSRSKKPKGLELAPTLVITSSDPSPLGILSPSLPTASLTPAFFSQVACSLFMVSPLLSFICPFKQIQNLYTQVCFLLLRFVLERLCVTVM
The conditions noted are these: protein: recombinant; tags: N-terminal GST; dsDNA, one strand shown. The method in brief:
as §1

Assay [7] addresses T4, ETV2 (Homo sapiens, UniProt O00321 1-342).
T4 sequence: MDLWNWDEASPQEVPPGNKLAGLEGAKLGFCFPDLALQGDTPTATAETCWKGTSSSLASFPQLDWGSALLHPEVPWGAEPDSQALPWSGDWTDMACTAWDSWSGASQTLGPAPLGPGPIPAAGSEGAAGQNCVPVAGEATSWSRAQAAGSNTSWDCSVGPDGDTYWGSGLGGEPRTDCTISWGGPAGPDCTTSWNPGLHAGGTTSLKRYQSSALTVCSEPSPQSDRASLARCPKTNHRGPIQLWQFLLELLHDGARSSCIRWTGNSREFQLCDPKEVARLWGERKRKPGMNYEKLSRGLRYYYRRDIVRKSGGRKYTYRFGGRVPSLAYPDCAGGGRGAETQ
The conditions noted are these: protein: recombinant; tags: N-terminal GST; dsDNA, one strand shown. The method in brief: as §1

The target in assay [8] is T5, ELF3 (Homo sapiens, UniProt P78545 1-371).
T5 sequence: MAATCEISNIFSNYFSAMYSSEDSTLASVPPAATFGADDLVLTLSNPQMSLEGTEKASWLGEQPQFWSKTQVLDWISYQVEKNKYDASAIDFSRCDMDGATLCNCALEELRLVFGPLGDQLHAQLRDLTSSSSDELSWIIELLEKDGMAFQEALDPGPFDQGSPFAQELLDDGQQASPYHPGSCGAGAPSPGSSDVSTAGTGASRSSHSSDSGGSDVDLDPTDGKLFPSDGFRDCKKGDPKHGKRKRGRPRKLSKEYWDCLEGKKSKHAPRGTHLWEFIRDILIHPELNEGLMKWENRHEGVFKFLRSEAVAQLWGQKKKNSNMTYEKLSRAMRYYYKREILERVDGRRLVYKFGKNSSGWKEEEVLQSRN
The conditions noted are these: protein: recombinant; tags: N-terminal GST; dsDNA, one strand shown. In a few lines:
as §1

The target of assay [9] is CRX (Homo sapiens, UniProt O43186 1-299). The conditions noted are these: protein: recombinant; tags: N-terminal GST; dsDNA, one strand shown. The method in brief:
as §1

Assay [10] has as its target ETV1 (Homo sapiens, UniProt P50549 1-477). The conditions noted are these: protein: recombinant; tags: N-terminal GST; dsDNA, one strand shown. The method in brief:
as §1

The target of assay [11] is T6, ERF (Homo sapiens, UniProt P50548 1-548).
T6 sequence: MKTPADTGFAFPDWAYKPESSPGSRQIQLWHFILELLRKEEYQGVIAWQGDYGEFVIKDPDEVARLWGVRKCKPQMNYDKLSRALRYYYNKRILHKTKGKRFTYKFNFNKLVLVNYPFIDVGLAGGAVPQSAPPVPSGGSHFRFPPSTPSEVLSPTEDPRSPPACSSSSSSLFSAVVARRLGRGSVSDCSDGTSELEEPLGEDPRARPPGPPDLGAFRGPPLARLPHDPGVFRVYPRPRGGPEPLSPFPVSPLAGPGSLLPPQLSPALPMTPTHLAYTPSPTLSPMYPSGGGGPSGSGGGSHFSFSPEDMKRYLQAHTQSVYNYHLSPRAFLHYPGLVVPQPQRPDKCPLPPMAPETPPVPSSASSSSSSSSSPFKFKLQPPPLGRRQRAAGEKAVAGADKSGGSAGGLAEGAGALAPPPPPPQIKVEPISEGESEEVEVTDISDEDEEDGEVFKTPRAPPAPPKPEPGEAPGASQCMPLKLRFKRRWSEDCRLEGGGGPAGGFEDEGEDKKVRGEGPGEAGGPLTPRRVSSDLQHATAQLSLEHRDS
The note with it: protein: recombinant; tags: N-terminal GST; dsDNA, one strand shown. In a few lines:
as §1

The target of assay [12] is T7, ETV3L (Homo sapiens, UniProt Q6ZN32 1-361).
T7 sequence: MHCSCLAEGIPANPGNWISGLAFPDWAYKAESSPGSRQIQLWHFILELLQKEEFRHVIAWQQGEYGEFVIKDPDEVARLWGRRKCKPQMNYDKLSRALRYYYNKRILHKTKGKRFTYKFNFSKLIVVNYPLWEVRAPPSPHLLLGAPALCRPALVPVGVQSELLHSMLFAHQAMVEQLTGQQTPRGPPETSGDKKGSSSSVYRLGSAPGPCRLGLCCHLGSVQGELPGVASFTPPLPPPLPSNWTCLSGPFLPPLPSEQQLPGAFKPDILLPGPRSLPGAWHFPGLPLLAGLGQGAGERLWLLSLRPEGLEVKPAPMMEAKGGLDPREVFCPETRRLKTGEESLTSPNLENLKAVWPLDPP
The conditions noted are these: protein: recombinant; tags: N-terminal GST; dsDNA, one strand shown. In a few lines: as §1

For assay [13], the target named is T8, ETS2 (Homo sapiens, UniProt P15036 1-469).
T8 sequence: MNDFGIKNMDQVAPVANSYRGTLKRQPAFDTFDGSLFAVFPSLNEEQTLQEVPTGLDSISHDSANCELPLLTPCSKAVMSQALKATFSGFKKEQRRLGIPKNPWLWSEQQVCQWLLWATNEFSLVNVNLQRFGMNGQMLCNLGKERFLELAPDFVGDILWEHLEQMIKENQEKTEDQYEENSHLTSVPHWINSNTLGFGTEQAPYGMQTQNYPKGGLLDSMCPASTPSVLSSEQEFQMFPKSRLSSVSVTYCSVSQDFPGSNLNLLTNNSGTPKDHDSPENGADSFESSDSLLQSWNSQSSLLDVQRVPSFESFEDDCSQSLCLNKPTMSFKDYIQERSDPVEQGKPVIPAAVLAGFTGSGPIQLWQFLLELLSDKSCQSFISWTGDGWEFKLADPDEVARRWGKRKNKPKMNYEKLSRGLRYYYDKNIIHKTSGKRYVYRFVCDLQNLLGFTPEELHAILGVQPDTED
The conditions noted are these: protein: recombinant; tags: N-terminal GST; dsDNA, one strand shown. In a few lines: as §1

The target in assay [14] is T9, SPDEF (Homo sapiens, UniProt O95238 1-335).
T9 sequence: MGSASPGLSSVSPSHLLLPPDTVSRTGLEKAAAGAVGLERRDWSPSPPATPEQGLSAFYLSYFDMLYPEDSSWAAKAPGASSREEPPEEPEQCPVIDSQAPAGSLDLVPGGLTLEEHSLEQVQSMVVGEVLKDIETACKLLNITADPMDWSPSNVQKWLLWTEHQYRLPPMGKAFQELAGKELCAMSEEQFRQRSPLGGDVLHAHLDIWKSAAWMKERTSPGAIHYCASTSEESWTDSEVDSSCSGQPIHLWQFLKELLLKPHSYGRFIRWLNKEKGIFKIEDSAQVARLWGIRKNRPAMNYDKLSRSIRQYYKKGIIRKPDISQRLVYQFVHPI
The note with it: protein: recombinant; tags: N-terminal GST; dsDNA, one strand shown. In a few lines: as §1

The target in assay [15] is T10, ETV7 (Homo sapiens, UniProt Q9Y603 1-341).
T10 sequence: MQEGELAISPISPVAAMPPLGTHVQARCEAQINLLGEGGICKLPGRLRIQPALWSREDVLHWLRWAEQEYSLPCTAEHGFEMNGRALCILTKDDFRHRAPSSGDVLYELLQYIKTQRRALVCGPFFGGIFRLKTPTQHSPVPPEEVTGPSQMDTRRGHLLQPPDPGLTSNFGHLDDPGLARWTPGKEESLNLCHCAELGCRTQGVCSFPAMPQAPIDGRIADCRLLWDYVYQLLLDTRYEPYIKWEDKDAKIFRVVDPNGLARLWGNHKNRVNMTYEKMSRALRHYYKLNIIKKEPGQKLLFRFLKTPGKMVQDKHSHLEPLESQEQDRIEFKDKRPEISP
The note with it: protein: recombinant; tags: N-terminal GST; dsDNA, one strand shown. In a few lines: as §1

In assay [16] the target is T11, ELF5 (Homo sapiens, UniProt Q9UKW6-2 1-255).
T11 sequence: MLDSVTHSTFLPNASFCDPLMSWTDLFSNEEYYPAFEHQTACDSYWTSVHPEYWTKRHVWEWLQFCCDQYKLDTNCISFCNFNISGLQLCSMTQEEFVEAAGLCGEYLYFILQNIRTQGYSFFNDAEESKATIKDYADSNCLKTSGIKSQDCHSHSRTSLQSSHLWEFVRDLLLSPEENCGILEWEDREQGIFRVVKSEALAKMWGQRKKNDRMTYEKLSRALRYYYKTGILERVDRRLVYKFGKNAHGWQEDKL
The note with it: protein: recombinant; tags: N-terminal GST; dsDNA, one strand shown. The method in brief: as §1

Assay [17] deals with T12, ETV3 (Homo sapiens, UniProt P41162-2 1-143).
T12 sequence: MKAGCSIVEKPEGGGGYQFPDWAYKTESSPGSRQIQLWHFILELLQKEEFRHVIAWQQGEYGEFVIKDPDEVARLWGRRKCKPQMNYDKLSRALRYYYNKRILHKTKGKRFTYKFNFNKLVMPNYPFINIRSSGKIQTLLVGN
The conditions noted are these: protein: recombinant; tags: N-terminal GST; dsDNA, one strand shown. In a few lines:
as §1

The target in assay [18] is ETV6 (Homo sapiens, UniProt P41212 1-452). The note with it: protein: recombinant; tags: N-terminal GST; dsDNA, one strand shown. The method in brief:
as §1

HSF1, sequence (Q00613 whole entry): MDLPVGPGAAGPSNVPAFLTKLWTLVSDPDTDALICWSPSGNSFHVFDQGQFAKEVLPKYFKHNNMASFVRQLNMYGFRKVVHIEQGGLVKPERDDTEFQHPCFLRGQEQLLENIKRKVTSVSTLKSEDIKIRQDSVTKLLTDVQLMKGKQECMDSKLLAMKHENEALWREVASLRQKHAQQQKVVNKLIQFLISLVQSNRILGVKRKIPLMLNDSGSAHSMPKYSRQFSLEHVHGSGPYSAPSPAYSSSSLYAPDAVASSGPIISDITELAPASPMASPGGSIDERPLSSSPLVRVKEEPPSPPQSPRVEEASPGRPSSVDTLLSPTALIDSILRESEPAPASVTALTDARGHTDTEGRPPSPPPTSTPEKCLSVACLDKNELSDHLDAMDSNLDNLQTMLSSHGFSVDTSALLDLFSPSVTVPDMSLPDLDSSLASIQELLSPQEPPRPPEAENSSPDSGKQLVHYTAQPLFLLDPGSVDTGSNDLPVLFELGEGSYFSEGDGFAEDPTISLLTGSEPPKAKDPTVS
ELF4, sequence (Q99607 whole entry): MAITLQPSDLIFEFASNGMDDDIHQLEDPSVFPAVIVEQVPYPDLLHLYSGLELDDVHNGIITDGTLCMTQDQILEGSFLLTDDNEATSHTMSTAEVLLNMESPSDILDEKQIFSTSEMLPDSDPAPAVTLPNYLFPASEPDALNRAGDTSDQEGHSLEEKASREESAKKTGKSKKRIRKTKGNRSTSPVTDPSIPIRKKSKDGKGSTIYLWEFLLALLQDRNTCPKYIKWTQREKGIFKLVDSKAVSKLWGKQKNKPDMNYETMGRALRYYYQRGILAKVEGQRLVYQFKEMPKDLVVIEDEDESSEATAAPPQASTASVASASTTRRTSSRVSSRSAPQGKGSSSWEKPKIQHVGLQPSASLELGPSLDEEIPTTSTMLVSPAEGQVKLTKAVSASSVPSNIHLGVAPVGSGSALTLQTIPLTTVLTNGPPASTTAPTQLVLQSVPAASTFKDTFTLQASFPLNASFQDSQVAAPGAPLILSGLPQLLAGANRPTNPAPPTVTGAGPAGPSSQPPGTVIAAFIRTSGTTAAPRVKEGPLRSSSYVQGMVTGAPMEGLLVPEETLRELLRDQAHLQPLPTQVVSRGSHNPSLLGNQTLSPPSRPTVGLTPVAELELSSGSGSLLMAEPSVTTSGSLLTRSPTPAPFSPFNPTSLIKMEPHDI
ETV6, sequence (P41212 whole entry): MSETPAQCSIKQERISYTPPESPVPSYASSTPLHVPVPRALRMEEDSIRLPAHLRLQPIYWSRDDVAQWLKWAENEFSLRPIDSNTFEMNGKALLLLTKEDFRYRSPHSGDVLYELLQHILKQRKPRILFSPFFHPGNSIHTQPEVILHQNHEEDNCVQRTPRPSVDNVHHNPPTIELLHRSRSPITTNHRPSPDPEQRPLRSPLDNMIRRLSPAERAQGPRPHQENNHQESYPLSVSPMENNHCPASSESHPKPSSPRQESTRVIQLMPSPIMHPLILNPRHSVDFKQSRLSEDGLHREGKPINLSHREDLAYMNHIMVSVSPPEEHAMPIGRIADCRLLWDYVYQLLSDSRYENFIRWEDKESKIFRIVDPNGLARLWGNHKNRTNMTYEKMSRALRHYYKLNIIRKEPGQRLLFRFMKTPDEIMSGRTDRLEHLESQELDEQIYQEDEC
CRX, sequence (O43186 whole entry): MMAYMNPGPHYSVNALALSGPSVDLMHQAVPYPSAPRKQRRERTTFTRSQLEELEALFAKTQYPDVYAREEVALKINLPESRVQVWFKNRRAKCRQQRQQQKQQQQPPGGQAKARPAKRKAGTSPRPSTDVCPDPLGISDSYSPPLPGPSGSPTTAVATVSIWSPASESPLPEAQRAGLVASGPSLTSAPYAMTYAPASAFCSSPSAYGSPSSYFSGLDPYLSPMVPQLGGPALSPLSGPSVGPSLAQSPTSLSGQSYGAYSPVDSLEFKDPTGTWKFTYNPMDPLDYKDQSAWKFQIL
ETV5, sequence (P41161 whole entry): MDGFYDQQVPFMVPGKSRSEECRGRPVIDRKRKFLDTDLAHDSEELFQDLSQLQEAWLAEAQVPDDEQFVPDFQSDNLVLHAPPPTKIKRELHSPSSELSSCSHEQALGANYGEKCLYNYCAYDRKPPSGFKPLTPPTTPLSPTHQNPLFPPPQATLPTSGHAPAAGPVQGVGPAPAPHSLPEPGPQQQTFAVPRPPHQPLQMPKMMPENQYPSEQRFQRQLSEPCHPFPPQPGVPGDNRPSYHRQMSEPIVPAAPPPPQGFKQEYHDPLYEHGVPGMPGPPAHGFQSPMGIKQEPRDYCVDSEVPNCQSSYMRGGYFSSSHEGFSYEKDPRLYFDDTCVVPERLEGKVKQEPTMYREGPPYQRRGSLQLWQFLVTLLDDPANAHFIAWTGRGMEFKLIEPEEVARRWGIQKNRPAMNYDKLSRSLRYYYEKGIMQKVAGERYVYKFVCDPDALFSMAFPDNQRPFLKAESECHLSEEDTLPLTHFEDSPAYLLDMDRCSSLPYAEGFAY
ETV1, sequence (P50549 whole entry): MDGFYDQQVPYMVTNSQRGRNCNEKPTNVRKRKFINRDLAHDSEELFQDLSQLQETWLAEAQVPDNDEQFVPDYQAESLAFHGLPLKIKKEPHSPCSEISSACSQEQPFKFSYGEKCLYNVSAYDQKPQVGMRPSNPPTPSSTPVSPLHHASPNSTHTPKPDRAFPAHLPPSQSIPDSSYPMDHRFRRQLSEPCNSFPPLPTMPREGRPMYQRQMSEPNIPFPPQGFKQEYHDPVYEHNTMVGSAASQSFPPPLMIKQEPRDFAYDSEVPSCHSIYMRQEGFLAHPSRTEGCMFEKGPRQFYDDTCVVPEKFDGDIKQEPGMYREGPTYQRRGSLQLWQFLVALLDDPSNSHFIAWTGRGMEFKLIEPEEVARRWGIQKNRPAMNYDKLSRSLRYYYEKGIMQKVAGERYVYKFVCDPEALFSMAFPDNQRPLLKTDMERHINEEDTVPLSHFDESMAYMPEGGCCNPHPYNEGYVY

Consider TAACAA, for which the binding signal in assay [1] was 1.18 fold enrichment (6-mer frequency, TF over GST control); in [2] it was 1.12 fold enrichment (6-mer frequency, TF over GST control); in assay [3] it was 1.25 fold enrichment (6-mer frequency, TF over GST control); in assay [4], 1.12 fold enrichment (6-mer frequency, TF over GST control); in assay [5], 1.19 fold enrichment (6-mer frequency, TF over GST control); in assay [6], 1.15 fold enrichment (6-mer frequency, TF over GST control). In addition, the binding signal in assay [7] was 1.26 fold enrichment (6-mer frequency, TF over GST control); in [8], 1.28 fold enrichment (6-mer frequency, TF over GST control); in [9] it was 1.48 fold enrichment (6-mer frequency, TF over GST control); in assay [10] it was 1.2 fold enrichment (6-mer frequency, TF over GST control); in assay [11], 1.33 fold enrichment (6-mer frequency, TF over GST control); in assay [12] it was 1.18 fold enrichment (6-mer frequency, TF over GST control). Also, the binding signal in [13] is 1.15 fold enrichment (6-mer frequency, TF over GST control); in assay [14] it was 1.14 fold enrichment (6-mer frequency, TF over GST control); in [15], 1.21 fold enrichment (6-mer frequency, TF over GST control); in [16], 1.14 fold enrichment (6-mer frequency, TF over GST control); in assay [17], 1.19 fold enrichment (6-mer frequency, TF over GST control); in assay [18], 1.15 fold enrichment (6-mer frequency, TF over GST control).
